Nrf2 block = Nrf2 qHTS screen for inhibitors | A549 ARE-Fluc reporter, luciferase luminescence, 18-24 h | Potency, µM (titrated, usually from 46 µM), inactives show at the highest dose activity change, negative = inhibition, most hits filed as inhibitors | 2.1% of 360,000 active; note: % is set by controls: 0 for no effect and ±100 for the full control effect; nearly all actives have a fitted effect of over 60% in size
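A549 ARE_Fluc cells (5000/well, 5% FBS OPTI-MEM) pre-incubated 2 h, then treated with compounds 18-24 h at 37C/5% CO2 in concentration-response. CellTiter-Fluor viability read first; BugLite luciferase luminescence after 15 min at room temperature gives Nrf2 activity.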
ELG1 repair inh = qHTS screen for small molecules that inhibit ELG1-dependent DNA repair in human embryonic kidney (HEK293T) cells expressing luciferase-tagged ELG1. HEK293T ELG1-luciferase reporter, luminescence, 16 h; DNA damage induced by 5-fluorouridine. Potency, µM (doses to about 46.1 µM), without a hit: at the highest dose activity change, negative = inhibition, most hits filed as inhibitors. 2.3% of 330,000 active. AID 504467, 2011; note: % is set by controls: 0 for no effect and ±100 for the full control effect; nearly all actives have a fitted effect of over 55% in size
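Cells (2,000 per well) received 5-fluorouridine plus test compound or DMSO and were incubated 16 hr at 37 °C, 5% CO2. Luciferase activity was read by luminescence 30 min after ONE-Glo addition; signal suppression marked inhibition of damage-induced ELG1 function.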
Nrf2 activator = qHTS of Nrf2 Activators. Potency, µM (doses to about 46.1 µM), for inactives: at the highest dose activation, usual class: activators. AREc32 ARE-luciferase reporter (MCF7-derived line), luminescence, 24 h. 0.31% of 410,000 active; note: % of control where 0% means no effect; nearly all actives have a fitted effect of over 65% in size
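AREc32_Fluc, 1000 cells/well, OPTI-MEM + 5% FBS, o/n 37 deg C 5% CO2; 23 nL cpd by pin tool, 24 hr; Steady-Glo 30 min RT, luminescence.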
A549 viability = Nrf2 qHTS screen for inhibitors: counterscreen for cytotoxicity. AID 504648, 2011. A549 ARE-Fluc cells, CellTiter-Fluor viability, 18-24 h. 0.16% of 390,000 active. Potency, µM (top dose mostly 46 µM), for the others: at the highest dose activity change, negative = cytotoxicity, hits mostly inhibitors; note: % is set by controls: 0 for no effect and ±100 for the full control effect
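Cytotoxicity counterscreen: CellTiter-Fluor fluorescence was measured in A549 ARE_Fluc cells after 18-24 h of compound exposure in a concentration series. The subsequent BugLite luminescent read reports ARE-luciferase activity.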
Active calls of the source: *; ? = inconclusive; . = no result given; [ ] = dose if it differs, or a comment. Rows were chosen to be rich in hits. Some 3.7% of all compounds tested hit in one or more screens of this group. Calls come from the whole dose curve; as a rule, active = well fitted curve in the direction sought with a large enough effect; inconclusive = small, poorly fitted or top-dose-only effect, or another doubt; inactive = no such curve, though single readings can be large; an effect the other way counts as inactive or inconclusive. Potency is the fitted concentration of half-maximal effect.

SMILES | Nrf2 block | ELG1 repair inh | Nrf2 activator | A549 viability
O=C(c1ccc(Cl)cc1)c1c[nH]c(C(=O)NNc2ccccc2)c1 | 0% | -21% | 0% | -1%
CC(C)OC(=O)c1c(-c2ccccc2)c(-c2ccccc2)nn(C)c1=O | 9.2µM* | . | 4% | -4%
Cn1c(=O)c2c(nc(NCCc3ccccc3)n2Cc2ccc(F)cc2)n(C)c1=O | ? | 12µM* | 0% | 1%
O=C(OCC(=O)N1CCc2ccccc2C1)c1ccc(F)cc1Cl | 9% | ? | 2% | 1%
Cc1ccc(Cl)c(NC(=O)COC(=O)c2ccccc2C(=O)c2ccc(Cl)c([N+](=O)[O-])c2)c1Cl | 23µM* | 18µM* | 0% | ?
O=C(Nc1nc2c(s1)CCCC2)c1ccc(Br)o1 | ? | ? | 13µM* | -1%
CC(C)(C)OC(=O)Nc1ncnc2c1C(c1ccccc1)c1c(ccc3ccccc13)O2 (configuration not stated) | 4% | . | . | 0%
CCCn1ncc(CN2CCC(CO)(CC3CCCCO3)CC2)c1C (configuration not stated) | -1% | 2% | 0% | 1%
CCc1ccc2[nH]c3nc(SCCN4CCOCC4)nnc3c2c1 | ? | 26µM* | 5% | ?
CCC(C)Oc1ccc(C(=O)Nc2ccc(CN3CCOCC3)cc2)cc1 (configuration not stated) | 23µM* | ? | 0% | -20%
CCn1c(=O)c2cc(C(=O)NCCOC)sc2c2ccccc21 | 21µM* | ? | 0% | 4%
O=C(Nc1nc2ccccc2n1CCN1CCOCC1)c1ccc(COc2ccccc2Br)o1 | 13µM* | 21µM* | 3% | -16%
Cc1ccc(-n2nc3c(=O)n(C(C)C(=O)NCCCc4ccccc4)nc(C)c3c2C)cc1 (configuration not stated) | 10µM* | ? | 0% | 21µM*
CN1C(=O)/C(=C/c2ccccc2F)Sc2ccc(C(=O)N3CCCC3)cc21 | ? | ? | 5% | -17%
CCCCn1c(=O)[nH]c(=O)c2c1nc(-c1ccc(-c3ccccc3Br)o1)n2CCOC | -21% | 2.6µM* | 4% | -2%
Cc1cccc([S+](=O)([O-])NC2CCN(C#N)CC2)c1 | 13% | . | . | -1%
C=CCn1c(SCC(=O)Nc2cc3oc4ccccc4c3cc2OC)nnc1-c1cnccn1 | ? | 12µM* | 9% | .
CN=c1sc(C(=O)Nc2ccccc2)c(C)n1C | ? | 26% | 4% | -2%
COc1cccc(Nc2nc(N)nc(CCl)n2)c1 | -5% | ? | 13µM* | -9%
O=C(C1CCN(S(=O)(=O)c2ccccc2)CC1)N1CCN(Cc2ccccc2)CC1 | -11% | -19% | 0% | -5%
Nc1ccc2c(c1)C1(CCC2)NC(=O)NC1=O (configuration not stated) | . | . | -1% | .
CC(=O)c1cccc(Nc2nc(-c3ccccc3Cl)nc3ccccc23)c1 | ? | . | 9% | -11%
CS(=O)(=O)N1CCc2cc(C(=O)Nc3ccc(Cl)c(C(F)(F)F)c3)ccc21 | 21µM* | . | -1% | -27%
Clc1cccc(Cl)c1CSc1nnc(/C=C/c2ccccc2)o1 | . | ? | 1% | 2%
Cc1c(NC(=O)C(C)(C)Oc2ccc(Cl)cc2)cccc1-c1nc2ncccc2o1 | ? | . | 3% | -6%
SMILES | Nrf2 block | ELG1 repair inh | Nrf2 activator | A549 viability
CCn1nnc(-c2ccccc2NC(=O)c2cc(OC)c(OC)c(OC)c2)n1 | ? | 16µM* | 0% | -9%
COc1cccc(-n2nnnc2S(C)(=O)=O)c1 | 10µM* | ? | ? | ?
CC(C)NC(=O)N1[C@H](c2cccs2)[C@@H](C)C(=O)[C@@H](C)[C@@H]1c1cccs1 | -15% | . | 0% | -3%
CN1CCN(c2ccc(Cl)cc2NC(=O)CCN2C(=O)c3ccccc3C2=O)CC1 | 9% | 21% | 0% | 0%
O=C(Cn1cnc2ccccc21)Nc1cccc([N+](=O)[O-])c1 | -16% | ? | ? | -1%
CC(C)C(NC(=O)C1(NC(=O)OCc2ccccc2)CCCC1)C(=O)O (configuration not stated) | -2% | . | 0% | 2%
COc1ccc(Cn2ccnc2SCC(=O)NCc2ccccc2)cc1 | . | . | -1% | -4%
Cc1ccc(F)cc1NC(=O)/C=C/c1ccc(S(=O)(=O)N2CCOCC2)cc1 | 16µM* | 23µM* | 0% | -10%
Cc1ccccc1C(=O)Nc1ccc(-c2nc3ccc(C(=O)c4ccccc4)cc3[nH]2)cc1 | 21µM* | ? | 3% | -10%
O=[S+]([O-])(c1ccc2c(c1)OCCO2)N1CCN([S+](=O)([O-])c2c(F)cc(Br)cc2F)CC1 | -7% | . | . | 10%
COc1ccc(S(=O)(=O)N2CCOCC2)cc1NC(=O)c1cccc(Cl)c1 | 3% | -8% | 4% | -2%
COc1cccc(OCCSc2nc3ccccc3n2CC(=O)N2CCOCC2)c1 | ? | . | 0% | -6%
CC(=O)Nc1nc(C)nc(-c2ccccc2OC(C)=O)n1 | 8% | -14% | 1% | 0%[1.84 µM]
NC(=S)N1OC[C@@H]2COc3ccc4ccccc4c3[C@@H]21 | -25% | 12µM* | 0% | -20%
COc1cccc(-n2cc(C(=O)NCCc3cccc(C)c3)c3ccccc3c2=O)c1 | -2% | . | 0% | 2%
COc1ccc(OC)c(CCNC(=O)c2cc3c(-c4ccccc4F)nn(C)c3s2)c1 | 21µM* | . | 0% | -2%
N#Cc1c(NC(=O)CSc2nc(-c3ccccc3)cc(C(F)(F)F)n2)sc2c1CCC2 | ? | 7.3µM* | -1% | 0%
C=CC[n+]1c(-c2ccc(Cl)cc2Cl)csc1Nc1ccc(NC(C)=O)cc1 | 12µM* | 6% | -2% | -15%
Cc1ccc(CNC(=O)c2c(C)oc3nc(C)nc(N4CCOCC4)c23)cc1 | 20% | . | 0% | -13%
CN(C)c1ccc(-c2nnn(CC(=O)Nc3ccccc3N3CCOCC3)n2)cc1 | -19% | 15µM* | 1% | -5%
CCn1c(=O)c2cc(C(=O)Nc3cc(C)c(Cl)cc3OC)sc2c2ccccc21 | 12% | . | -1% | -2%
CC(NC(=O)c1ccccc1NC(=O)CN1CCc2ccccc2C1)c1ccccc1 (configuration not stated) | ? | 13µM* | 2% | -4%
CCOC(=O)CCc1cc(F)c(S(=O)(=O)N2CCN(S(=O)(=O)c3ccc4c(c3)OCCO4)CC2)cc1F | 3% | . | . | -2%
COc1ccc(NC(C)=[N+](C)CCNS(=O)(=O)c2ccc(Cl)cc2)cc1 | 10% | -14% | 2% | 1%

Bioassay records as filed in PubChem.
